From PubChem BioAssay (NCI)
This is part of a sample that, as a whole, favours compounds with a hit. Of some 83,000 tested, about 20% had one in any assay.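 Activity criterion: percent growth below 10, measured after cells in 96-well plates were exposed to a single compound concentration for 48 hours.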 Unmarked numbers belong to inactive results. Calls of active or inactive are those of the source.

Tests used:
Experiment in all cases: NCI-60 one-dose screen, 48 h (100 = growth as untreated, 0 = no growth, -100 = all killed)
Conditions in all cases: 10 µM
[1] = tested on: 786-0 renal
[2] = tested on: MALME-3M melanoma
[3] = tested on: SF-268 CNS
[4] = tested on: SF-295 CNS
[5] = tested on: UACC-257 melanoma
[6] = tested on: PC-3 prostate
[7] = tested on: UACC-62 melanoma
[8] = tested on: SK-MEL-28 melanoma
[9] = tested on: SK-MEL-2 melanoma
[10] = tested on: EKVX NSCLC
[11] = tested on: SN12C renal
[12] = tested on: UO-31 renal
[13] = tested on: TK-10 renal
[14] = tested on: ACHN renal
[15] = tested on: CAKI-1 renal
[16] = tested on: A498 renal
[17] = tested on: OVCAR-8 ovarian
[18] = tested on: OVCAR-5 ovarian
[19] = tested on: IGROV1 ovarian
[20] = tested on: OVCAR-3 ovarian

Row | SMILES | growth [1] [%] | growth [2] | growth [3] [%] | growth [4] | growth [5] | growth [6] | growth [7] | growth [8] [%] | growth [9] | growth [10] | growth [11] [%] | growth [12] | growth [13] [%] | growth [14] [%] | growth [15] | growth [16] | growth [17] [%] | growth [18] [%] | growth [19] [%] | growth [20] [%]
1 | COc1ccc(C2c3sc4ccc(C)cc4c3Oc3nc(N)nc(N)c32)cc1 (stereo not given) | 102 | 85.3% | 88.6 | 102% | 94.9% | 79.8% | 63.4% | 93.2 | 96% | 76.4% | 91.4 | 60.5% | 125 | 94.4 | 63.3% | 113% | 87 | 96.2 | 79.1 | 96.8
2 | Cc1ccc(COc2ccc(NC(=O)Nc3ccc(Cl)c(C(F)(F)F)c3)cc2)cc1 | 89.4 | 75.5% | 86.2 | 67.7% | 76.1% | 38.4% | 60.5% | 93.6 | 85.3% | 63.1% | 81.1 | 63.5% | 77.9 | 56.8 | 61.7% | 82.6% | 80.4 | 85 | 79.2 | 68.7
3 | Cc1ccc2sc3c(c2c1)Oc1nc[nH]c(=O)c1C3c1cccc(F)c1 (stereo not given) | 102 | 98.7% | 104 | 109% | 101% | 85.7% | 74.5% | 110 | 102% | 87.9% | 89.5 | 66.3% | 154 | 97 | 83.2% | 129% | 107 | 108 | 89.2 | 114
4 | CC(C)(C)c1cc(/C=C2\S/C(=N/c3ncn[nH]3)NC2=O)cc(C(C)(C)C)c1O | 24.5 | 36.8% | 23.3 | 14.3% | 17.5% | 12.2% | 1.85% (active) | 21.6 | -7.9% (active) | 12.3% | 12.7 | 15.1% | 24 | 18.2 | 19.6% | 32.8% | 10.8 | 32.8 | 17.7 | 17.3
5 | COc1ccc(C(=O)COc2ccc(NC(=O)Nc3ccccc3)cc2)cc1 | 94 | 85.3% | 91.6 | 90.5% | 93.8% | 83.1% | 80% | 102 | 80.8% | 82.7% | 91.1 | 80% | 101 | 98 | 72.7% | 104% | 87.2 | 98.7 | 94.8 | 104
6 | O=C(Nc1ccc(OCc2ccc(F)cc2)cc1)Nc1ccc(Cl)c(C(F)(F)F)c1 | 13.5 | -10.2% (active) | 39 | -30.4% (active) | -1.33% (active) | -1.21% (active) | 6.53% (active) | 31.4 | -34.7% (active) | 8.3% (active) | 21.9 | 7.5% (active) | 20.2 | 14.6 | 2.77% (active) | -9.28% (active) | 12.8 | 31.9 | 43.6 | 34.5
7 | O=C1NC2C=CC=CC2/C1=C1/SC(=S)N(C2CC(=O)N(c3ccc(Br)cc3)C2=O)C1=O (stereo not given) | 97.5 | 97.6% | 95.7 | 109% | 95.9% | 76.6% | 87.6% | 101 | 107% | 92.6% | 96 | 68.3% | 124 | 94.1 | 77.1% | 129% | 97.6 | 104 | 100 | 92.2
8 | O=C1NC(=S)S/C1=C\c1cn(-c2ccccc2)nc1-c1ccc([N+](=O)[O-])cc1 | 17.9 | -5.53% (active) | 42.7 | 5.23% (active) | -10.5% (active) | 11.2% | 8.03% (active) | 18.3 | -29.2% (active) | 9.43% (active) | 14.9 | 14% | 19.3 | 12.6 | 14.5% | -2.74% (active) | 18 | 48.5 | 29.2 | 21.7
